{"source": "paper PMC4552634", "about": "“A New Set of Chemical Starting Points with Plasmodium falciparum Transmission-Blocking Potential for Antimalarial Drug Discovery” (PLoS ONE, 2015)", "note": "Among all 13,000 compounds or so, about 3,200 (25%) showed an effect of 50% or more. The list shows a part of the results.", "data": [{"test_system": "P. falciparum stage V gametocytes", "design": "BacTiter-Glo ATP luminescence viability of purified stage V gametocytes in 384-well plates, per cent inhibition versus DMSO", "settings": "48 h, 5 µM; inhibitor", "units": {"% Inhibition": "%"}, "values": [{"smiles": "Cc1cc(N[C@@H](CC(C)C)C(=O)NC2CCCC2)nc(NCc2ccccc2C)n1", "note": "[TCMDC-134908]", "% Inhibition": -12.42}, {"smiles": "COc1ccc2nccc(N3CCC(NCCNCc4ccc5c(n4)NC(=O)CS5)C3)c2n1", "note": "(centres unmarked) [TCMDC-134649]", "% Inhibition": 67.81}, {"smiles": "CN1CCc2ccc(NC(=O)Nc3ccc(-c4ccccc4)cc3)cc2C1", "note": "[TCMDC-133725]", "% Inhibition": -3.896}, {"smiles": "Cc1ccc2nc3c(cc(C(=O)NCc4ccccc4)c(=N)n3CCCn3ccnc3)c(=O)n2c1", "note": "[TCMDC-124377]", "% Inhibition": 6.883}, {"smiles": "Cc1ccccc1OCC(=O)Nc1ccc(-c2nc3cc4ccccc4cc3[nH]2)cc1", "note": "[TCMDC-125670]", "% Inhibition": 10.69}, {"smiles": "CS(=O)(=O)NCCCNCc1ccc(-c2cccc(-c3nc4ccc(F)cc4[nH]3)c2)cc1", "note": "[TCMDC-133077]", "% Inhibition": 6.508}, {"smiles": "Oc1cccc(CNCCCN(Cc2ccccc2)c2ccccc2)c1", "note": "[TCMDC-137875]", "% Inhibition": 12.29}, {"smiles": "Nc1nccc(-c2ccc3c(/C=C/c4ccccc4)cnc(N)c3c2)n1", "note": "[TCMDC-136382]", "% Inhibition": -22.89}, {"smiles": "N#Cc1ccc(CN2CCC(Oc3ccc(NC(=O)c4ccco4)cc3Cl)C2)cc1", "note": "(centres unmarked) [TCMDC-133963]", "% Inhibition": 28.15}, {"smiles": "COc1ccccc1C1CCN(C2CCC(NC(=O)/C=C/c3ccc(C(F)(F)F)cc3F)CC2)CC1", "note": "(centres unmarked) [TCMDC-133486]", "% Inhibition": -41.82}, {"smiles": "O=C(Nc1cccc(F)c1)N1CCC(CN2CCOC(c3ccccc3)(c3ccccc3)C2)CC1", "note": "[TCMDC-136345]", "% Inhibition": 66.91}, {"smiles": "Cc1cnc(C(=O)Nc2cccc(-c3ccc(-c4nc5ccc(F)cc5[nH]4)cc3)c2)cn1", "note": "[TCMDC-137029]", "% Inhibition": 23.15}, {"smiles": "Cc1noc(C)c1-c1cccc(CNCc2cccc(-c3ccc(-c4nc5cccc(C)c5[nH]4)s3)c2)c1.O=C(O)C(F)(F)F", "note": "[TCMDC-133059]", "% Inhibition": -9.203}, {"smiles": "CN(C)CCNC(=O)c1cc2c(-c3ccc(Cl)cc3)nn(C)c2s1", "note": "[TCMDC-123580]", "% Inhibition": -36.25}, {"smiles": "Cc1ccc(-c2ccc3c(c2)C=C(C(=O)NCC2CCN(CC4CCN(C(=O)/C=C/c5ccc(Cl)c(Cl)c5)CC4)CC2)CCC3)cc1", "note": "[TCMDC-140646]", "% Inhibition": 108.7}, {"smiles": "Cc1cc(N(C)C2CCN(C)C2)nc(Nc2ccc(Cl)cc2)n1", "note": "(stereo not drawn) [TCMDC-137010]", "% Inhibition": 65.31}, {"smiles": "CS(=O)(=O)N(c1ccccc1)c1cc(C(=O)N[C@@H](Cc2ccccc2)[C@H](O)CNC2CCCCC2)cc(N2CCCC2=O)c1", "note": "[TCMDC-138850]", "% Inhibition": 25.67}, {"smiles": "Fc1ccc2nc(-c3ccc(-c4ccc(CN5CCN(CCN6CCOCC6)CC5)cc4)s3)[nH]c2c1", "note": "[TCMDC-133935]", "% Inhibition": 8.438}, {"smiles": "CCCNCc1ccc(-c2ccc(CN(CCOC)C(=O)Cc3cccnc3)cc2)nc1", "note": "[TCMDC-141528]", "% Inhibition": 108.8}, {"smiles": "CCOc1cc(Cc2cnc(N)nc2N)cc(Br)c1OC", "note": "[TCMDC-137721]", "% Inhibition": -8.107}, {"smiles": "COc1ccc2nccc(N3CCC(NCCNS(=O)(=O)c4ccc5c(c4)NC(=O)CS5)C3)c2n1", "note": "(centres unmarked) [TCMDC-134527]", "% Inhibition": -17.46}, {"smiles": "CN(Cc1cccc(O)c1)C1CCN(c2cc(NC(=O)c3ccc(F)cc3)ccn2)C1", "note": "(stereo not drawn) [TCMDC-134955]", "% Inhibition": -27.34}, {"smiles": "CC1(C)C(=O)Nc2ccccc2N1C(=O)CN1CCN(c2ccccc2O)CC1", "note": "[TCMDC-124856]", "% Inhibition": -25.41}, {"smiles": "CC1CCCCC1N(C)C1CCN(CCCNC(=O)C=Cc2ccccc2Cl)CC1", "note": "(stereo not drawn) [TCMDC-124442]", "% Inhibition": 1.29}, {"smiles": "O=C(Nc1ccc2ccccc2c1)c1ccc(CN2CCC(Cc3ccccc3)CC2)cc1", "note": "[TCMDC-123818]", "% Inhibition": 92.78}, {"smiles": "COc1ccc(-c2ccc(NC(=O)c3cccc(Cl)c3)c(F)c2)cc1CNC(C)C", "note": "[TCMDC-132766]", "% Inhibition": 31.53}, {"smiles": "CCCC(CNCc1ccc(Cl)c(C(F)(F)F)c1)CNc1nc2ccncc2[nH]1", "note": "(centres unmarked) [TCMDC-141057]", "% Inhibition": 56.14}, {"smiles": "Fc1ccc2[nH]c(-c3ccc(-c4ccc(CNCc5cnn(-c6ccccc6)n5)cc4)cc3)nc2c1.O=C(O)C(F)(F)F", "note": "[TCMDC-132969]", "% Inhibition": 45.68}, {"smiles": "O=C(Nc1ccc(Cl)cc1)Nc1ccc(-c2cccc(-c3nc4ccccc4[nH]3)c2)cc1", "note": "[TCMDC-133187]", "% Inhibition": -14.37}, {"smiles": "O=C(/C=C/c1ccc(Cl)cc1)NCCCCCN1CCC(C(=O)Nc2ccc(Cl)cc2)CC1", "note": "[TCMDC-136115]", "% Inhibition": 64.6}, {"smiles": "Oc1ccc(CN2CCN(CCOC(c3ccccc3)c3ccc(Cl)cc3)CC2)cc1Cl", "note": "(centres unmarked) [TCMDC-135689]", "% Inhibition": 3.239}, {"smiles": "CC(C)Nc1nc(NC2CCCCC2)nc(N2CCCCCCC2)n1", "note": "[TCMDC-139688]", "% Inhibition": -95.56}, {"smiles": "COc1ccccc1CCNc1nc(C)cc(N[C@@H](CC(C)C)C(=O)NCc2cccc(F)c2)n1", "note": "[TCMDC-134863]", "% Inhibition": 80.77}, {"smiles": "CCN(CCCN1CCCCC1)c1cc(C)nc(Nc2ccc(C)c(F)c2)n1", "note": "[TCMDC-132437]", "% Inhibition": 25.13}, {"smiles": "Cc1cccc2[nH]c(-c3cccc(-c4cccc(NC(=O)Nc5ccc(Cl)c(Cl)c5)c4)c3)nc12", "note": "[TCMDC-133277]", "% Inhibition": -37.89}, {"smiles": "CN(C)CCOc1ccc2c(c1)CN(C)CC2c1ccccc1", "note": "(stereo not drawn) [TCMDC-131410]", "% Inhibition": 7.627}, {"smiles": "COc1cc(NC(=O)N2CCc3ccc(OCCN4CCCCC4)cc32)cc(C(F)(F)F)c1", "note": "[TCMDC-140249]", "% Inhibition": 14.65}, {"smiles": "CCOC(=O)NC1=NC(C)(C)N(OCc2ccc(Cl)c(Cl)c2)C(NC(=O)OCC)=N1", "note": "[TCMDC-131729]", "% Inhibition": 1.326}]}]}
